From the supplement of paper PMC3545927
Some of the results follow. The hit rate among all sequences tested is not known here.

Molecular target: furin, P09958
Assay: furin cleavage Z-score vs untreated control; higher = more cleavage, active = 3.5 or more, inactive = 1 or less, 8 variable residues between constant flanks
Outline: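 Purified furin cleaved 8-mer peptides that were fused to a cDNA oligonucleotide and held on magnetic beads by their N-terminus. Each 0.01 ml reaction used a 1:10 enzyme:substrate ratio in 50 mM HEPES pH 7.5 with CaCl2 and NaCl and ran 7.5, 15 or 30 min. Released DNA was adapter-tagged by PCR and sequenced, and read counts gave abundance. The cleavage Z-score came from log counts against furin-free reactions, lowess-adjusted and scaled by median absolute deviation.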

Chain of furin, P09958 (P09958 whole entry): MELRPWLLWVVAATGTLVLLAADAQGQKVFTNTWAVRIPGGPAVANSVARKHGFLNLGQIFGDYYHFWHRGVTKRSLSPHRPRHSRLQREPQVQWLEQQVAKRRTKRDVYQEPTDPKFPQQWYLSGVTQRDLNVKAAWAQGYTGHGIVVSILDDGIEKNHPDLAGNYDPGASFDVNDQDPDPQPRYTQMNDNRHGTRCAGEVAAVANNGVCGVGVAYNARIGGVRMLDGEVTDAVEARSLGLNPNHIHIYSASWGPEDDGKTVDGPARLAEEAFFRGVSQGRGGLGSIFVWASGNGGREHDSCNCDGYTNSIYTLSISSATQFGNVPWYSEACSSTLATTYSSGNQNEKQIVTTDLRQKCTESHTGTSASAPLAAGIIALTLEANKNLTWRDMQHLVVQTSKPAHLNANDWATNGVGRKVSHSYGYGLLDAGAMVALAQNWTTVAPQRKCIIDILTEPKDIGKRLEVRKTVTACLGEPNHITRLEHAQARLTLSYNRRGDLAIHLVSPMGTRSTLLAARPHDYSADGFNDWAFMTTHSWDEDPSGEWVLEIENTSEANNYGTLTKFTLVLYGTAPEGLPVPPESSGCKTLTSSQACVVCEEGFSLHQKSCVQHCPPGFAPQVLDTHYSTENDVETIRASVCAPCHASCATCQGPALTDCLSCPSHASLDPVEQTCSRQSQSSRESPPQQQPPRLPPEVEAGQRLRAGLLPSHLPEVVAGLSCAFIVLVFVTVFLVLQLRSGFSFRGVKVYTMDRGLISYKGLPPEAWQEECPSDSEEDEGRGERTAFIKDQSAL

Sequence	furin cleavage Z-score (7.5 min)	furin cleavage Z-score (15 min)	furin cleavage Z-score (30 min)
CAAYDIIICDAGNASASA [HC815]	-1.2 (inactive)	-0.574 (inactive)	-0.848 (inactive)
CAVVGVVCAAAGNASASA [HC1107]	0.556 (inactive)	-0.0757 (inactive)	-0.152 (inactive)
CAVQGLLRFCAGNASASA [HC618]	-0.0765 (inactive)	0.463 (inactive)	-0.436 (inactive)
CALASRRYRGAGNASASA [FS-547]	-0.863 (inactive)	-0.493 (inactive)	-0.101 (inactive)
CAIIKRSAWEAGNASASA [FS-2408]	-0.767 (inactive)	-0.224 (inactive)	-0.00284 (inactive)
CAPFVSCQRGAGNASASA [HC1164]	0.755 (inactive)	0.834 (inactive)	-0.509 (inactive)
CAIRKRDRRGAGNASASA [FS-1016]	12 (active)	13.2 (active)	9.35 (active)
CAGVPRSFRGAGNASASA [TR2]	0.299 (inactive)	-0.905 (inactive)	-1.74 (inactive)
CAPANRSRRGAGNASASA [FS-67]	10.1 (active)	11.8 (active)	9.38 (active)
CALARRSRRGAGNASASA [FS-816]	7.83 (active)	7.63 (active)	6.48 (active)
CAIIKRSRRGAGNASASA [FS-1344]	6.89 (active)	7.38 (active)	7.28 (active)
CAMEEKSQHLAGNASASA [HC11]	0.661 (inactive)	-0.101 (inactive)	0.52 (inactive)
CATTPQSGSWAGNASASA [HC59]	-0.528 (inactive)	-0.454 (inactive)	-0.569 (inactive)
CAGFTKVCGAAGNASASA [HC440]	0.851 (inactive)	0.701 (inactive)	-1.33 (inactive)
CANSSIVYEAAGNASASA [HC265]	0.639 (inactive)	-1.3 (inactive)	-0.329 (inactive)
CAEVVTSGWVAGNASASA [HC2216]	0.374 (inactive)	-0.391 (inactive)	-0.0659 (inactive)
CAPQARVAIKAGNASASA [HC1494]	0.98 (inactive)	-0.346 (inactive)	1.74
CAGTPCSGSWAGNASASA [HC1836]	-0.934 (inactive)	-0.454 (inactive)	-1.18 (inactive)
CARVARVRGGAGNASASA [FS-1938]	-0.221 (inactive)	-0.337 (inactive)	-1.51 (inactive)
CARVARVAREAGNASASA [FS-1799]	7.74 (active)	5.71 (active)	5.82 (active)
CARVDRDVAPAGNASASA [FS-2616]	0.776 (inactive)	-0.0435 (inactive)	0.369 (inactive)
CADFERKAREAGNASASA [FS-222]	0.924 (inactive)	0.123 (inactive)	0.387 (inactive)

Sequence	furin cleavage Z-score (7.5 min)	furin cleavage Z-score (15 min)	furin cleavage Z-score (30 min)
CARVARHAAPAGNASASA [FS-2193]	7.61 (active)	8.49 (active)	8.42 (active)
CAGREILLGPAGNASASA [HC664]	-0.781 (inactive)	-0.532 (inactive)	0.339 (inactive)
CAGRGRGGGGAGNASASA [NG4]	0.497 (inactive)	-0.137 (inactive)	0.673 (inactive)
CAGRERMAREAGNASASA [FS-332]	5.27 (active)	6.35 (active)	5.57 (active)
CAGRGRERRWAGNASASA [FS-333]	6.35 (active)	9.27 (active)	8.33 (active)
CARQAEVIAPAGNASASA [HC1031]	0.765 (inactive)	1.4	-0.146 (inactive)
CAEVVISTWVAGNASASA [HC125]	0.441 (inactive)	-0.457 (inactive)	-1.26 (inactive)
CACGAEITGHAGNASASA [HC1176]	-2.29 (inactive)	-1.09 (inactive)	-4.52 (inactive)
CAEVPCHAPSAGNASASA [HC2363]	0.635 (inactive)	1.02	0.728 (inactive)
CARVARERRWAGNASASA [FS-292]	7.91 (active)	11.7 (active)	9.72 (active)
CARPGRPARVAGNASASA [FS-1159]	-0.325 (inactive)	-0.113 (inactive)	-0.65 (inactive)
CARQGRIARVAGNASASA [FS-1608]	4.13 (active)	2.36	3.61 (active)
CARQGRVISVAGNASASA [FS-2168]	-2.08 (inactive)	-0.187 (inactive)	0.163 (inactive)
CARIERVARVAGNASASA [FS-187]	2.36	1.28	4.15 (active)
CAEVPCHRPWAGNASASA [HC2408]	-0.0166 (inactive)	0.18 (inactive)	0.457 (inactive)
CARIERVIGAAGNASASA [FS-2212]	0.267 (inactive)	-1.07 (inactive)	0.338 (inactive)
CAFCTTPCSGAGNASASA [HC1947]	1.42	-0.358 (inactive)	-1.43 (inactive)
CATGMTTDNLAGNASASA [HC1212]	-0.509 (inactive)	1.51	-0.989 (inactive)
CAHLNSTALNAGNASASA [HC371]	1.65	0.509 (inactive)	0.52 (inactive)
CAVEPVVFSQAGNASASA [HC646]	-0.426 (inactive)	0.0995 (inactive)	-0.8 (inactive)
CASMPCSAHLAGNASASA [HC2486]	-0.177 (inactive)	1.03	-0.00604 (inactive)
